According to PubChem BioAssay (NCI):
This is part of a sample that, as a whole, favours compounds with a hit. Of some 83,000 tested, about 20% had one in any assay.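 Method: cells in 96-well plates; compound added at one concentration; 48 h incubation; percent growth measured; values under 10 scored active.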 Values without a mark were called inactive. Active and inactive are the calls of the source.

Key:
Assay in all cases: NCI-60 one-dose screen, 48 h (100 = growth as untreated, 0 = no growth, -100 = all killed)
Conditions in all cases: 10 µM
[1] = system: NCI-H23 lung
[2] = system: NCI-H226 lung
[3] = system: NCI-H322M lung
[4] = system: HOP-62 NSCLC
[5] = system: NCI-H460 lung
[6] = system: NCI-H522 lung
[7] = system: A549/ATCC NSCLC
[8] = system: 786-0 renal
[9] = system: COLO 205 colon
[10] = system: DU-145 prostate

SMILES: CCc1ccc2c(c1)N(CCO)C1=C(C(=O)OC1)C2c1ccccc1 (stereo not given)
- growth [1]: 101%
- growth [2]: 102%
- growth [3]: 115%
- growth [4]: 81.6%
- growth [5]: 109%
- growth [6]: 4.79% (active)
- growth [7]: 104%
- growth [8]: 97.1%
- growth [9]: 109%
- growth [10]: 115%

SMILES: CCOC(=O)C(NC(=O)C(Cl)Cl)C(O)c1ccccc1 (stereo not given)
- growth [1]: 102%
- growth [2]: 93.1%
- growth [3]: 105%
- growth [4]: 82.8%
- growth [5]: 102%
- growth [6]: 122%
- growth [7]: 117%
- growth [8]: 129%
- growth [9]: 126%
- growth [10]: 102%

SMILES: COc1ccc(Nc2ccnc(NCCNc3ccnc4cc(Cl)ccc34)n2)cc1
- growth [1]: 48.8%
- growth [2]: 49.7%
- growth [3]: 64.7%
- growth [4]: 74.6%
- growth [5]: 47.4%
- growth [6]: 43.9%
- growth [7]: 47%
- growth [8]: 59.4%
- growth [9]: 38.8%
- growth [10]: 61.4%

SMILES: CN(Cc1ccccc1)Cc1ccc([N+](=O)[O-])cc1I
- growth [1]: 107%
- growth [2]: 94.5%
- growth [3]: 92.9%
- growth [4]: 101%
- growth [5]: 97.3%
- growth [6]: 86.7%
- growth [7]: 93.6%
- growth [8]: 97.8%
- growth [9]: 104%
- growth [10]: 95.6%

SMILES: NC1=NC(=O)C(c2ccccc2)(c2ccccc2)S1
- growth [1]: 106%
- growth [2]: 103%
- growth [3]: 111%
- growth [4]: 98.1%
- growth [5]: 113%
- growth [6]: 102%
- growth [7]: 104%
- growth [8]: 102%
- growth [9]: 117%
- growth [10]: 114%

SMILES: CC(=O)C1CCC2C3CC(F)C4=CC(=O)CCC4(C)C3C(O)CC12C (stereo not given)
- growth [1]: 104%
- growth [2]: 85.9%
- growth [3]: 90.9%
- growth [4]: 93%
- growth [5]: 103%
- growth [6]: 85.8%
- growth [7]: 82.3%
- growth [8]: 96.3%
- growth [9]: 104%
- growth [10]: 110%

SMILES: N=C(N)c1ccc(-c2ccc(-c3cccs3)s2)s1
- growth [1]: 51.8%
- growth [2]: 74.2%
- growth [3]: -29.8% (active)
- growth [4]: -67.4% (active)
- growth [5]: -82.2% (active)
- growth [6]: -69.5% (active)
- growth [7]: -63.2% (active)
- growth [8]: -88.6% (active)
- growth [9]: -93.8% (active)
- growth [10]: -91.6% (active)

SMILES: COc1ccc(-c2nn(-c3cccc(NC(=O)Nc4cccc(C(F)(F)F)c4)c3)cc2-c2ccncc2)cc1Cl
- growth [1]: 5.45% (active)
- growth [2]: 25.7%
- growth [3]: 24.4%
- growth [4]: 25.2%
- growth [5]: 2.43% (active)
- growth [6]: -6.94% (active)
- growth [7]: 7.5% (active)
- growth [8]: 24.2%
- growth [9]: 1.37% (active)
- growth [10]: 22%

SMILES: COc1cc2cc3c(nc2cc1OC)CCN3Cc1ccc(NC(=O)Nc2cc(C(F)(F)F)cc(C(F)(F)F)c2)cc1
- growth [1]: 77.9%
- growth [2]: 92.6%
- growth [3]: 72.5%
- growth [4]: 97.5%
- growth [5]: 63.3%
- growth [6]: 51.8%
- growth [7]: 52.1%
- growth [8]: 81.4%
- growth [9]: 90%
- growth [10]: 94.7%

SMILES: CCN(CC)CCCC(C)Nc1nc(-c2ccc(OC)cc2)nc2cc(Cl)ccc12 (stereo not given)
- growth [1]: 73.2%
- growth [2]: 91.7%
- growth [3]: 65.4%
- growth [4]: 70.5%
- growth [5]: 72.5%
- growth [6]: 35.6%
- growth [7]: 69.6%
- growth [8]: 65.5%
- growth [9]: 41.6%
- growth [10]: 77.9%

SMILES: Cc1ccc(N=Nc2c(N)nc(N)[nH]c2=O)cc1C
- growth [1]: 101%
- growth [2]: 93.5%
- growth [3]: 83.1%
- growth [4]: 92.9%
- growth [5]: 107%
- growth [6]: 92.1%
- growth [7]: 104%
- growth [8]: 91.2%
- growth [9]: 112%
- growth [10]: 117%

SMILES: C#Cc1ccc(-n2c(/C=C/c3ccc(O)cc3)nc3ncccc3c2=O)cc1
- growth [1]: 82.8%
- growth [2]: 58.7%
- growth [3]: 86.4%
- growth [4]: 59.4%
- growth [5]: 92%
- growth [6]: 0.111% (active)
- growth [7]: 53.5%
- growth [8]: 62.6%
- growth [9]: 110%
- growth [10]: 81.8%

SMILES: CC(=O)[C@H]1CC[C@H]2[C@@H]3CCC4=CC(=O)C=C[C@]4(C)[C@H]3CC[C@]12C
- growth [1]: 90%
- growth [2]: 88.4%
- growth [3]: 97%
- growth [4]: 100%
- growth [5]: 96.1%
- growth [6]: 81.4%
- growth [7]: 94.4%
- growth [8]: 99.8%
- growth [9]: 119%
- growth [10]: 108%

SMILES: CCc1ccc2c(c1)N(CCO)C1=C(C(=O)OC1)C2c1cc(OC)c(OC)c(OC)c1 (stereo not given)
- growth [1]: 19.5%
- growth [2]: 3.03% (active)
- growth [3]: 13.7%
- growth [4]: 28.8%
- growth [5]: 2.43% (active)
- growth [6]: -40.4% (active)
- growth [7]: 16.3%
- growth [8]: 20.2%
- growth [9]: -69.3% (active)
- growth [10]: -28.3% (active)

SMILES: COc1cccc(-c2cc(-c3cccc(NS(C)(=O)=O)c3)nc(N)c2C#N)c1O
- growth [1]: 26.7%
- growth [2]: 74.5%
- growth [3]: 34.6%
- growth [4]: 52.1%
- growth [5]: 8.75% (active)
- growth [6]: 0.405% (active)
- growth [7]: 31%
- growth [8]: 49.4%
- growth [9]: -6.05% (active)
- growth [10]: 15.1%

SMILES: COc1ccc(CN2CCC(N3CCCC3=O)c3cc(Cl)ccc32)cc1 (stereo not given)
- growth [1]: 96%
- growth [2]: 114%
- growth [3]: 104%
- growth [4]: 98.3%
- growth [5]: 110%
- growth [6]: 75.6%
- growth [7]: 104%
- growth [8]: 109%
- growth [9]: 110%
- growth [10]: 116%

SMILES: CC(C)=CCc1cc(O)cc2c1OC(C=C(C)C)C1=C2C(=O)C2=C(NCCS2(=O)=O)C1=O (stereo not given)
- growth [1]: -48.7% (active)
- growth [2]: -17.6% (active)
- growth [3]: -17.5% (active)
- growth [4]: -12.6% (active)
- growth [5]: 3.29% (active)
- growth [6]: -20.6% (active)
- growth [7]: 2.33% (active)
- growth [8]: 22.9%
- growth [9]: -61.3% (active)
- growth [10]: -95.3% (active)

SMILES: Cc1ccc(-c2nc(/C=C3/C(=O)N(C)c4ccc(F)cc43)c3ccccn23)cc1
- growth [1]: 86.5%
- growth [2]: 106%
- growth [3]: 103%
- growth [4]: 77.9%
- growth [5]: 96.7%
- growth [6]: 60.5%
- growth [7]: 94.1%
- growth [8]: 107%
- growth [9]: 120%
- growth [10]: 99.3%

SMILES: CC[C@H]1CCC/C=C/[C@@H]2C[C@H](O)C[C@H]2[C@H](O)/C=C/C(=O)O1
- growth [1]: -12.8% (active)
- growth [2]: -1.27% (active)
- growth [3]: -2.58% (active)
- growth [4]: 25.2%
- growth [5]: 6.08% (active)
- growth [6]: -56.8% (active)
- growth [7]: 5.74% (active)
- growth [8]: -49% (active)
- growth [9]: -97.2% (active)
- growth [10]: 3.43% (active)

SMILES: CCN(CC)CCOc1nc2ccc(OC)cc2c2c1-c1ccc(OC)cc1C2=O
- growth [1]: -30.5% (active)
- growth [2]: 16.5%
- growth [3]: -13.2% (active)
- growth [4]: 6.96% (active)
- growth [5]: -75.4% (active)
- growth [6]: -89.2% (active)
- growth [7]: -67.2% (active)
- growth [8]: 26%
- growth [9]: 15.3%
- growth [10]: -70.3% (active)

SMILES: O=C(Nc1cccc(-n2cc(-c3ccncc3)c(-c3ccc(O)c(Cl)c3)n2)c1)c1ccc(Cl)c(Cl)c1
- growth [1]: 78.5%
- growth [2]: 80.6%
- growth [3]: 77.3%
- growth [4]: 67.7%
- growth [5]: 20.8%
- growth [6]: 41.5%
- growth [7]: 41.2%
- growth [8]: 55.3%
- growth [9]: 102%
- growth [10]: 80.5%

SMILES: CS(=O)(=O)Nc1ccc(Nc2c3ccccc3nc3cc(N)ccc23)cc1
- growth [1]: 20.5%
- growth [2]: -13.9% (active)
- growth [3]: 42%
- growth [4]: 11.9%
- growth [5]: 1.01% (active)
- growth [6]: -11.5% (active)
- growth [7]: 11%
- growth [8]: 2.37% (active)
- growth [9]: 51.9%
- growth [10]: 16.9%

SMILES: COc1cc(-c2nc(Nc3nc4ccccc4s3)[nH]c(=O)c2C#N)cc(OC)c1O
- growth [1]: 105%
- growth [2]: 102%
- growth [3]: 124%
- growth [4]: 99.5%
- growth [5]: 105%
- growth [6]: 97.2%
- growth [7]: 106%
- growth [8]: 101%
- growth [9]: 100%
- growth [10]: 113%

SMILES: CC/C(C)=C(\C)C(=O)O
- growth [1]: 101%
- growth [2]: 96.5%
- growth [3]: 89.5%
- growth [4]: 95%
- growth [5]: 105%
- growth [6]: 89.3%
- growth [7]: 101%
- growth [8]: 98.5%
- growth [9]: 104%
- growth [10]: 104%

SMILES: O=C(c1cccs1)c1ccccc1Cc1ccccc1
- growth [1]: 102%
- growth [2]: 92.3%
- growth [3]: 83.6%
- growth [4]: 96.6%
- growth [5]: 107%
- growth [6]: 100%
- growth [7]: 89.1%
- growth [8]: 108%
- growth [9]: 116%
- growth [10]: 128%

SMILES: CCCCCCN(CCCCCC)CC(O)c1ccc2c3c(cccc13)CC2 (stereo not given)
- growth [1]: 30.5%
- growth [2]: 69.9%
- growth [3]: 65.9%
- growth [4]: 85.2%
- growth [5]: 42.6%
- growth [6]: 30.1%
- growth [7]: 64.1%
- growth [8]: 43.1%
- growth [9]: 64.1%
- growth [10]: 76.4%

SMILES: CC/C(=C(/c1ccc(OCCN(C)C)cc1)c1ccc(OC(=O)CCCCCCCCC(=O)c2c(C)[nH]c(/C=C3\N=C(c4ccc[nH]4)C=C3OC)c2C)cc1)c1ccccc1
- growth [1]: 88%
- growth [2]: 52.6%
- growth [3]: 77%
- growth [4]: 75.9%
- growth [5]: 46.9%
- growth [6]: 54.5%
- growth [7]: 50%
- growth [8]: 63.9%
- growth [9]: 88%
- growth [10]: 67.6%
